Here are results for 15 compounds from PubChem BioAssay (NCI).

This is part of a sample that, as a whole, favours compounds with a hit. Of some 83,000 tested, about 20% had one in any assay.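 Assay: single dose, 48 h. Readout: percent growth (0 = no net growth; negative = cell death). Active: <10.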 A number with no mark means an inactive call. Active and inactive are the calls of the source.

Test systems include T-47D breast; BT-549 breast; MDA-MB-435 melanoma; SW-620 colon; MCF7 breast; HCT-116 colon; HCC-2998 colon; KM12 colon.
What all share (experiment): NCI-60 one-dose screen, 48 h (100 = growth as untreated, 0 = no growth, -100 = all killed)
Details in all cases: 10 µM unless noted

Turning to `Cc1cc(Nc2ccc(C)c(Cl)c2)n2nc(C(F)(F)F)nc2n1`, the growth in the assay with T-47D breast is -0.705% (active); in the assay with BT-549 breast, 69.6%; in the assay on MDA-MB-435 melanoma, 34.5%; in the assay with SW-620 colon, 40.6%; in the assay with MCF7 breast, 77.9%; in the assay on HCT-116 colon it was 18.5%. In addition, the growth in the assay on HCC-2998 colon is 74.5%; in the assay on KM12 colon it was 62%.

In the case of `COc1ccc(-c2nc3ccc(-c4nc5ccc(N6CCN(C)CC6)cc5[nH]4)cc3[nH]2)cc1OC`, the growth with T-47D breast was 28.3%; in the assay on BT-549 breast it was 63%; in the assay on MDA-MB-435 melanoma, 41.9%; with SW-620 colon, 49.2%; in the assay with MCF7 breast, 21.1%; with HCT-116 colon it was 23.5%. Besides, the growth in the assay on HCC-2998 colon was 77.7%; with KM12 colon, 97.8%.

In the case of `O=C(Oc1cccnc1)c1ccsc1Nc1ccnc(C(F)(F)F)c1`, the growth in the assay on T-47D breast is 72.7%; in the assay on BT-549 breast, 45%; in the assay with MDA-MB-435 melanoma, 82.6%; in the assay on SW-620 colon, 21%; with MCF7 breast it was 58.2%; in the assay with HCT-116 colon, 9.98% (active). The growth with HCC-2998 colon is 114%; in the assay with KM12 colon it was 41%.

As for `Cc1ccc(NS(=O)(=O)c2ccc(-c3cnc(C4CC4)o3)cc2)cc1C`, the growth is 26.4% in the assay on T-47D breast; 35.5% in the assay on BT-549 breast; 4.45% (active) in the assay with MDA-MB-435 melanoma; 19.7% in the assay on SW-620 colon; 12.1% with MCF7 breast; 19.4% in the assay with HCT-116 colon. Besides, the growth is 45% in the assay on HCC-2998 colon and 42.8% in the assay with KM12 colon.

As for `Cc1ccc(NC(=O)C2CCC(CN3CCN(C)CC3)CC2)cc1Nc1nccc(-c2cccnc2)n1` (stereo not given), the growth with T-47D breast was 86.2%; in the assay with BT-549 breast, 103%; in the assay with MDA-MB-435 melanoma it was 93.5%; in the assay with SW-620 colon, 98.4%; with MCF7 breast it was 83.8%; in the assay on HCT-116 colon it was 101%. Further, the growth in the assay with HCC-2998 colon is 106%; in the assay on KM12 colon it was 97.3%.

In the case of `Cc1cc(N2CCN(C)CC2)nc(NC2CCCC(Nc3ccnc4cc(Cl)ccc34)C2)n1` (stereo not given), the growth in the assay on T-47D breast is -48.5% (active); with BT-549 breast, -41.9% (active); in the assay with MDA-MB-435 melanoma it was -86% (active); in the assay on SW-620 colon it was 2.79% (active); in the assay with MCF7 breast, -10.5% (active); in the assay on HCT-116 colon it was -69.6% (active). Also, the growth in the assay with HCC-2998 colon was 8.13% (active); in the assay on KM12 colon, 10.4%.

For the compound `O=C(COc1cccc(/C=C2\CSc3ccccc3C2=O)c1)Nc1nccs1`, the growth was 68.9% in the assay on T-47D breast; -92.9% (active) with BT-549 breast; 20.8% with MDA-MB-435 melanoma; -74.1% (active) with SW-620 colon; -0.12% (active) in the assay with MCF7 breast; -21% (active) in the assay on HCT-116 colon. Besides, the growth in the assay on HCC-2998 colon was 100%; in the assay with KM12 colon it was -39.7% (active).

Consider `Cc1nn(-c2cc(=O)[nH]c3ccccc23)c(N)c1C#N`, for which the growth in the assay with T-47D breast was 104%; in the assay on BT-549 breast it was 110%; with MDA-MB-435 melanoma it was 106%; in the assay with SW-620 colon, 103%; in the assay with MCF7 breast, 97.5%; in the assay with HCT-116 colon, 107%. Further, the results for the growth in the assay on HCC-2998 colon and with KM12 colon were 115% and 101%, respectively.

As to `CCn1c(O)c(/C=N/NC(=O)C(C)c2ccc(CC(C)C)cc2)sc1=S` (stereo not given), the growth was 38% with T-47D breast; 11.5% in the assay on BT-549 breast; -44.4% (active) in the assay with MDA-MB-435 melanoma; 27.3% with SW-620 colon; 20.5% with MCF7 breast; 11.6% with HCT-116 colon. Moreover, the growth with HCC-2998 colon is 29.5%; in the assay on KM12 colon it was 18.7%.

As to `OCCNc1nccc(N2CCN(c3ccnc4cc(Cl)ccc34)CC2)n1`, the growth in the assay with T-47D breast was 69%; in the assay on BT-549 breast, 68.3%; in the assay on MDA-MB-435 melanoma, 7.31% (active); in the assay with SW-620 colon, 44.4%; in the assay with MCF7 breast, 34.2%; in the assay on HCT-116 colon, 47.1%. Moreover, the growth with HCC-2998 colon is 86.4%; in the assay on KM12 colon it was 60.8%.

Regarding `Cc1ccc(-c2onc3c(=O)[nH]nc(-c4ccccc4)c23)cc1`, the growth was 37.1% in the assay with T-47D breast; 40.5% with BT-549 breast; -34.6% (active) in the assay with MDA-MB-435 melanoma; 34.7% in the assay on SW-620 colon; 24% in the assay on MCF7 breast; 25.8% with HCT-116 colon. Moreover, the growth is 60.5% in the assay with HCC-2998 colon and 29.3% in the assay with KM12 colon.

As for `C=CC(=O)Nc1cccc(-c2nc(SC)nc(NCc3ccccc3)c2C#N)c1`, the growth in the assay on T-47D breast was 28.5%; in the assay with BT-549 breast, 44.3%; in the assay with MDA-MB-435 melanoma, 62%; in the assay on SW-620 colon, 89%; in the assay with MCF7 breast, 47.2%; with HCT-116 colon, 55.1%. Moreover, the growth was 84.7% in the assay with HCC-2998 colon and 89.2% with KM12 colon.

Take `CON1C(=O)CC[C@]2(C)[C@H]3CC[C@@H]4C([C@@]5(C)CCC(=O)O5)CC[C@@]4(C)[C@]3(C)CC[C@H]2C1(C)C` (stereo not given in full): the growth is 90.7% in the assay on T-47D breast; 103% in the assay with BT-549 breast; 101% in the assay on MDA-MB-435 melanoma; 103% in the assay on SW-620 colon; 94.8% in the assay with MCF7 breast; 91.4% in the assay on HCT-116 colon. For the same compound, the growth was 108% with HCC-2998 colon and 101% in the assay on KM12 colon.

Take `O=C(CN1CCCCC1)Nc1ccc2oc(=O)ccc2c1`: the growth in the assay with T-47D breast was 103%; with BT-549 breast, 107%; in the assay on MDA-MB-435 melanoma it was 113%; in the assay with SW-620 colon it was 97.9%; with MCF7 breast it was 96%; in the assay on HCT-116 colon, 101%. Further, the growth in the assay on HCC-2998 colon is 110%; in the assay with KM12 colon, 104%.

As for `C#CCOc1ccc2ncnc(N3CCC(NC(=O)CCl)CC3)c2c1`, the growth with T-47D breast was 71% [8.25 µM]; with BT-549 breast it was 64.2% [8.25 µM]; in the assay with MDA-MB-435 melanoma, 68.1% [8.25 µM]; with SW-620 colon it was 55.8% [8.25 µM]; in the assay with MCF7 breast, 51.9% [8.25 µM]; in the assay on HCT-116 colon, 56.5% [8.25 µM]. Also, the growth was 107% [8.25 µM] with HCC-2998 colon and 96.5% [8.25 µM] in the assay on KM12 colon.
